NPYLR7 ag: mosquito NPYLR7 agonism | activation, % at 10 µM | HEK293T NPYLR7/Galpha15, GCaMP6s calcium fluorescence | actives 0.15% (n = 270,000); in the data active = activation above about 40%;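 also: 0% = vehicle and 100% = reference agonist at the receptor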
mcGAS inh: inhibitors of mouse cGAS | actives 0.15% (n = 160,000) | recombinant cGAS, Kinase-Glo ATP depletion luminescence | Q8C6L5 | inhibition, % at 12.5 µM | AID 1259399;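 also: 0% = negative control wells and 100% = reference inhibitor with no enzyme activity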
hcGAS inh: blocks human cGAS activity; AID 1259398; recombinant h-cGAS, ATP depletion, Kinase-Glo luminescence; actives 0.081% (n = 290,000); inhibition, % at 12.5 µM; Q8N884;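 also: 0% = vehicle reaction and 100% = reaction without DNA for no activity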
Target sequence (Q8N884 whole entry, looked up): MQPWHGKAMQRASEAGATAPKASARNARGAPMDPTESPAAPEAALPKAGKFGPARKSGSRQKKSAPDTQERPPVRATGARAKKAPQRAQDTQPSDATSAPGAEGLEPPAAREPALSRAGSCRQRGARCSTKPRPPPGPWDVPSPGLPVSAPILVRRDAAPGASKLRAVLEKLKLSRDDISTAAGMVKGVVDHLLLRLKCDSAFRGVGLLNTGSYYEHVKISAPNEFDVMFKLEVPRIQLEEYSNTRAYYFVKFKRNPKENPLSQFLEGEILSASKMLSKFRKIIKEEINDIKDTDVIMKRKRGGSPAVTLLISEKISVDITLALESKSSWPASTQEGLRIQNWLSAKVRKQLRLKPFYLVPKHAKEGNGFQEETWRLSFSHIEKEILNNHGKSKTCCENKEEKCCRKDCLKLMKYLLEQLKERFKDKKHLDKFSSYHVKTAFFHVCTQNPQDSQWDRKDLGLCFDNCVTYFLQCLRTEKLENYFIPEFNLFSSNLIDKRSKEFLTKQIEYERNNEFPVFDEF
Numbers without * were called inactive; . = not tested or not shown; ! = a repeat was not active. An excerpt weighted towards active compounds, which were near 0.3% of everything screened. Rule as the data show it, unless noted: active = inhibition above about 40%; inactive = the rest.

SMILES	NPYLR7 ag	mcGAS inh	hcGAS inh
NS(=O)(=O)c1ccc(NC(=O)C2=COCCO2)cc1	3.3	.	-8.2
N#CC1C(=N)Oc2cc(O)ccc2C1c1ccc(Br)cc1 (centres undefined)	0.1	.	-1.8
Cc1cn2c3c(=O)n(CCN4CCCCC4)c(=O)n(C)c3nc2n1-c1cccc(Cl)c1	0.0	.	-14.2
Cc1nc2nc(-c3cccc(Cl)c3)cc(C(=O)O)c2[nH]1	-2.4	-2.3	-4.5
O=c1c2ccc(-c3cccnc3)nc2[nH]n1-c1ccccc1	-2.1	.	-4.2
Nc1ncnc2c1ncn2[C@@H]1O[C@H](CO)[C@@H](O)[C@H]1O	52.0*	.	1.0
NCCc1ccc(O)c(O)c1	10.4	-7.6	-8.7
Cc1ccc(C(=O)Nc2ccc3c(c2)C(=O)c2ccccc2C3=O)cc1	-1.0	.	-8.4
CC(=O)Oc1c(-c2ccc(NC(=O)c3ccc(Cl)cc3)cc2)c(-c2ccccc2F)nn1-c1ccc(F)cc1	14.9	-3.6	0.6
O=[N+]([O-])c1ccc(-n2nc3ccc4nonc4c3n2)cc1	80.9*	-6.5	-3.8
CCNC(=O)NC(=O)C(C)Sc1nc2sc(C)c(C)c2c(=O)n1C1CCCC1 (centres undefined)	1.2	-6.6	-1.0
C=CCNC(=O)c1ccccc1N1CCC(NC(=O)COC)CC1	-0.7	54.5*	-7.4
Cc1ccc(NC2(C(=O)N[C@@H]3C[C@@H](CO)N(C)C3)CCCCC2)cc1C	3.2	-15.2	-5.4
COc1cccc2c1C(=O)c1c(O)c3c(c(O)c1C2=O)C[C@@](O)(C(=O)CO)C[C@@H]3O[C@H]1C[C@H](N)[C@@H](O)[C@H](C)O1	-3.4	.	47.7*
CCOc1ccccc1N=C1SCCN1c1ccccc1	25.9	4.8	2.6
Cc1cccc(CC(=O)Oc2coc(CSc3nc(C)cc(C)n3)cc2=O)c1	-15.2	26.4	2.3
CCSCCOC(=O)C1=C(C)N(C)C(=O)NC1c1ccc(OCc2ccccc2)cc1 (centres undefined)	-2.4	-3.9	-9.8
CCOC(=O)c1cc(O)c(C(=O)OCC)s1	62.4*!	-4.0	-2.9
CN1C(=S)N(CCCN2CCOCC2)C(=O)/C1=C/c1ccc(N(C)C)cc1	59.8*	-9.0	-7.9
COc1ccccc1CCNC(=O)CN1CN(c2ccccc2)C2(CCN(C(=O)c3ccccc3Br)CC2)C1=O	21.8	-3.7	-6.1
COc1cccc(CN2CCNC(=O)C2CC(=O)NCCc2cn3ccccc3n2)c1OC (centres undefined)	19.3	.	-5.0
O=C(CCl)Nc1cc([N+](=O)[O-])ccc1Nc1ccc(F)cc1	-5.9	57.5*	-2.2
CC(C)NC[C@@H](O)c1ccc(O)c(O)c1	32.5	-6.2	-8.4
CC(C)C(=O)NC(NC(=S)Nc1ccc(C(=O)O)cc1)C(Cl)(Cl)Cl (centres undefined)	-15.4	.	-2.8
O=C1/C(=C/c2cc3cc(Br)ccc3o2)Oc2c1ccc(O)c2CN1CCCC1	20.1	-7.7	-7.7
SMILES	NPYLR7 ag	mcGAS inh	hcGAS inh
CC(=O)NC1CCN(c2cc(C)c3cc4c(cc3n2)CCC4)CC1	6.5	.	-5.6
Cc1ccc(NC(=O)c2cccnc2Nc2cccc(Cl)c2)cc1	-9.7	.	-4.3
Cc1ccc(CN(C)C(=O)CCl)o1	-1.4	6.6	3.9
CCN1CCc2c(sc(NC(=O)c3ccco3)c2-c2nc3ccccc3s2)C1	9.0	39.2	37.8
O=C1C(Cl)=CC(=NS(=O)(=O)c2ccccc2)C(Cl)=C1Cl	-7.3	59.3*	58.6*
CCc1cn[nH]c1C1CCCN(C(=O)c2csc(Cc3ccccc3)n2)C1 (centres undefined)	8.8	-13.4	54.8*
CCc1nccn1CC(=O)N1CCNCC1C(=O)N1CCCC1 (centres undefined)	-2.0	.	-4.8
Cc1ccc(N2C(=O)CC(n3ccnc3)C2=O)cc1 (centres undefined)	14.2	.	0.8
Cc1nccn1CC(C)CNC(=O)N1CCC(C(C)C)CC1 (centres undefined)	5.9	67.5*	-12.0
O=[N+]([O-])c1cc([N+](=O)[O-])c2oc(-c3ccccc3)c(Br)c2c1O	-9.2	90.6*	82.4*
COc1cc(C)c(S(=O)(=O)Cc2ccc(NS(C)(=O)=O)cc2)cc1OC	5.3	.	-6.8
C=CCN1C(=O)C(Cc2ccc(OC)cc2)S/C1=N/N=C\c1cccs1 (centres undefined)	87.7*	-5.1	1.2
O=C(NC(c1ccc(Cl)cc1)C1CC1)c1ccco1 (centres undefined)	4.1	-7.7	-8.1
O=C(Nc1ccc2c(c1)CCCN2S(=O)(=O)c1ccccc1)c1ccccc1[N+](=O)[O-]	-4.6	.	4.2
COCCn1c(C)cn2c3c(=O)n(Cc4ccc(Cl)cc4)c(=O)n(C)c3nc12	51.8*	-7.8	-6.8
Cc1cncc(C(=O)NCCc2nnc3n2CCNCC3)c1	2.9	.	-3.7
Cc1nc2ncccc2cc1C(=O)N1CCC2(CCNC(=O)CC2)CC1	54.9*	.	-2.2
CCCn1cnc2c(nnn2CC)c1=O	-0.8	.	-3.8
N#CCCNN=Cc1cc(I)c(O)c(I)c1	-1.0	99.0*	54.7*
CCOC(=O)N1CCN(c2ccc(/C=C(\C#N)c3nc4ccccc4[nH]3)o2)CC1	102.5*	.	-6.8
O=C(Nc1nnc(SCC2CC2)s1)C1CCCC1	-5.1	-3.5	-4.5
COc1cc(NC(=O)c2ccco2)c(OC)cc1Cl	23.5	.	-11.3
O=C(CC(c1cccc([N+](=O)[O-])c1)c1c[nH]c2ccccc12)NC1CC1 (centres undefined)	41.2*	-4.6	-5.8
COC(=O)c1ccc(CN2C(=O)C(CCc3ccccc3)ON=C2c2cnccn2)o1 (centres undefined)	8.8	.	-2.6
c1cnc(-c2cc(NC3CCNCC3)nc3[nH]ccc23)nc1	29.9	-3.3	45.6*
SMILES	NPYLR7 ag	mcGAS inh	hcGAS inh
COc1ccc(C(=O)N(Cc2ccccc2)C2CCC(NC(=O)C3CCN(C(=O)c4ccccc4Cl)CC3)CC2)cc1 (centres undefined)	45.2*	-7.1	-4.9
CCCc1nc(C(=O)N2CCCC(c3[nH]ncc3CC)C2)cs1 (centres undefined)	-0.2	-21.5	-4.6
N#CC1C(=N)Oc2cc(O)ccc2C1c1ccc(Cl)cc1Cl (centres undefined)	96.0*	.	-4.6
NS(=O)(=O)c1ccc(NC(NC(=O)c2ccco2)C(=O)c2ccc(Cl)cc2)cc1 (centres undefined)	44.7*	.	-0.2
N#Cc1cncc(N2CCc3ccccc3C2)n1	3.0	.	2.2
O=C(CCl)N1CCN(c2cccc(Cl)c2)CC1	0.3	69.9*	-10.5
Cc1cccc2ncc(C(=O)N3CCC4(CCNC(=O)CC4)CC3)c(=O)n12	13.4	.	-2.5
COc1ccc(CCN2C3CCC2CC(NC(=O)C24CC[C@@](C)(C(=O)O2)C4(C)C)C3)cc1OC (some centres undefined)	3.8	-2.6	-2.5
CN1CCN(Cc2c(O)ccc3c2O/C(=C\c2cc4cc(Br)ccc4o2)C3=O)CC1	61.9*	-4.9	-3.5
O=C(CNc1ccc(Cl)cc1)Nc1c(F)cccc1F	-5.3	.	1.2
